Experimental findings from PubChem BioAssay AID651658 (Broad Institute, 2012) are described below.

Hit rate of the full screen: of about 340,000 compounds, about 5,100 (1.5%) were called active. The full list was thinned out, with actives kept by preference. Values without a mark were called inactive.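 Rule for the calls: active = mean Tm shift, scaled 0 neutral to 100 positive control, at about 1.3% or above, every replicate too (limit read from the data); inconclusive = no clear call, values can overlap the other calls; inactive = the rest.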

Fibroblast growth factor 22 (Homo sapiens), sequence (Q9HCT0 whole entry, looked up): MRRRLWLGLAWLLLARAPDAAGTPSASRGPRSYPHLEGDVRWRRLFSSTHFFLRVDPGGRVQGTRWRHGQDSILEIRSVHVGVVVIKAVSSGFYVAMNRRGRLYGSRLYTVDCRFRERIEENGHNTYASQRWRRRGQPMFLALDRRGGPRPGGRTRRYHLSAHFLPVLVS

The assay concerns the target Fibroblast growth factor 22 (Homo sapiens) (UniProt Q9HCT0). Description: FGF22 ligand-induced thermal stabilization – biophysical, thermal shift, single point, FGF22 synaptogenesis inhibitor project, primary screen (AID 651658). Conditions: recombinant FGF22 thermal shift, SYPRO orange fluorescence, at 9.99 µM, active compounds read high.
Regarding `CC(CC(C#N)(c1ccccc1)c1ccccc1)N1CCCCC1` (stereo not given), the activity (Tm shift, normalised) was 43.4% (active).
As for `COC(=O)[C@H]1[C@H](CO)[C@H]2Cn3c(ccc(-c4ccccc4F)c3=O)[C@@H]1N2C(=O)C1CCC1`, the activity (Tm shift, normalised) was 0.081%.
Under `O=C(Cc1ccccc1)N1CCCCN2[C@H](CO)[C@H](c3ccc(C#Cc4ccccc4)cc3)[C@H]2C1` stands -0.682%; under `Cc1cccc(-n2c(C)nc3cc(C(=O)N4CCC5(CC4)OCCO5)ccc32)c1`, 0.173%.
Take `CC=C(C)C(=O)OC1CCN2CC=C(COC(=O)C(O)(C(C)OC)C(C)(C)O)C12` (stereo not given): the activity (Tm shift, normalised) was 43.1% (active).
The value for `C[C@]12CCC3C(CC[C@H]4[C@H](O)[C@H](O)CC[C@]34C)C1CCC2=O` (stereo not given in full) was 42.7%.
The value for `COc1cccc(-c2ccc3n(c2=O)C[C@H]2[C@H](CO)[C@@H](C(=O)O)[C@@H]3N2C(=O)c2cnccn2)c1` was -0.009%.
The value for `C/C=C/c1ccc(C2[C@@H]3CN(S(C)(=O)=O)C[C@H]2N3)cc1` (stereo not given in full) was 0.016% [percent of sucrose octasulfate shift, DMSO zero]; that for `O=C(c1ccccc1[N+](=O)[O-])N1CCC2(CC1)OCCO2` was -0.032%.
On to `C[C@]12CCCCC1=CC(=O)C1C2CC[C@@]2(C)C1C[C@@H](F)[C@@H]2O` (stereo not given in full), for which the activity (Tm shift, normalised) was 43.1% (active).
Under `COC(=O)[C@@H]1[C@@H](CO)[C@@H]2Cn3c(ccc(-c4ccc(F)cc4)c3=O)[C@H]1N2C(C)=O` stands -0.001%.
As for `O=C(c1ccccc1)C(O)(CN1CCCCC1)c1ccccc1` (stereo not given), the activity (Tm shift, normalised) is -0.158%.
The value for `CCN(CC)C(=O)[C@@H]1C=C2c3cccc4[nH]c(Br)c(c34)C[C@H]2N(C)C1` was 0.114%.
The value for `Cc1ccc(-c2cc(C(=O)N3CCC4(CC3)OCCO4)no2)cc1` was 43.1% (active); that for `COc1cccc(-c2ccc3n(c2=O)C[C@@H]2[C@@H](CO)[C@H](C(=O)O)[C@H]3N2C(=O)c2cnccn2)c1` was -0.051%; that for `COC(=O)[C@H]1[C@H](CO)[C@H]2Cn3c(ccc(-c4cccc(F)c4)c3=O)[C@@H]1N2Cc1ccccc1` was -0.258%.
Under `O=C(O)[C@H]1[C@H](CO)[C@H]2Cn3c(ccc(-c4ccccc4)c3=O)[C@@H]1N2S(=O)(=O)c1ccccc1F` stands 0.019%; under `C/C=C/c1ccc(C2[C@@H]3CN(Cc4cncnc4)C[C@H]2N3)cc1` (stereo not given in full), -0.323% [percent of sucrose octasulfate shift, DMSO zero]; under `c1ccc(C(CN2CCCCC2)c2ccccc2)cc1`, -0.37%.
`COC(=O)[C@@H]1[C@@H](CO)[C@@H]2Cn3c(ccc(C4=CCCCC4)c3=O)[C@H]1N2CC1CC1`: the activity (Tm shift, normalised) is 0.126%.
